Active and inactive are the calls of the source.
Legend:
[1] = test system: PRMT1 (protein arginine N-methyltransferase 1); assay: small molecules binding arginine methyltransferase PRMT1 – biochemical, small-molecule microarray, 635 nm fluorescence, primary screen (AID 1088); settings: higher = more signal;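 also: binding of Prmt1 protein to compounds spotted on small-molecule microarray slides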
[2] = growth effects on S. cerevisiae YJM789 – YJM789 clinical isolate, OD600, 24 h, basal, primary screen (AID 1089); settings: higher = more signal, called active from +8 up or from −8 down;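 also: growth of clinical yeast isolate S. cerevisiae YJM 789 seeded 1000 cells per well; test concentration not given here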
[3] = S. pombe growth modifiers, basal conditions – strain 972, OD600, 24 h, no modulator, primary screen (AID 1090);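 also: basal condition with compound alone and no growth modifier present; test concentration not given here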; settings: S. pombe 972 growth, higher = more signal, called active from +8 up or from −8 down
[4] = budding yeast growth modifiers under rapamycin – strain BY4716, OD600, 96 h, primary screen (AID 1091); also: test concentration not given here; settings: S. cerevisiae BY4716 + rapamycin, higher = more signal, called active from +8 up or from −8 down
[5] = target: Torsin-1A-interacting protein 2 (Homo sapiens) (UniProt Q8NFQ8); assay: small molecules binding lysate-expressed LULL1 – cell lysate, human LULL1 lysate, 635/667 nm fluorescence, primary screen (AID 1092); settings: small-molecule microarray, hLULL1 lysate binding, 635 nm fluorescence; higher = more signal;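 also: probe is lysate of COS7 cells overexpressing human LULL1; score merges per-feature 667 nm fluorescence with signal-to-noise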
[6] = optical density change of DRC41 E. coli – strain DRC41, OD650, 24 h, E. coli filamentation project, primary screen (AID 1093);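 also: MC1000 strain lacking acrAB efflux and sulA so SOS filamentation is blocked; test concentration not given here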; settings: E. coli DRC41 growth, higher = more signal, called active from +8 up or from −8 down
[7] = probe aLefty2 binding to arrayed compounds – biochemical, biotinylated probe, 635/667 nm fluorescence, primary screen (AID 1094); settings: small-molecule microarray, higher = more signal;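 also: score merges spot fluorescence near 667 nm with spot signal-to-noise ratio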
[8] = test system: Noggin (protein binding on small-molecule microarray); assay: small molecules binding Noggin protein – biochemical, 635/667 nm fluorescence, primary screen (AID 1095); settings: 635 nm fluorescence, higher = more signal;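 also: score merges 667 nm feature fluorescence with signal to noise over triplicate slides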
[9] = target: Neurogenic locus notch homolog protein 3 (Homo sapiens) (UniProt Q9UM47); assay: small molecules binding NOTCH3 protein – biochemical, 635/667 nm fluorescence, primary screen (AID 1096); settings: small-molecule microarray, 635 nm fluorescence, higher = more signal
[10] = probe aEGFR binding to arrayed compounds – biochemical, biotinylated probe, 635/667 nm fluorescence, primary screen (AID 1097); settings: small-molecule microarray, higher = more signal;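 also: probe is a biotinylated anti-EGFR antibody binding compounds printed on slides; score combines fluorescence near 667 nm and signal to noise of each spot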

Neurogenic locus notch homolog protein 3 (Homo sapiens), sequence (Q9UM47 whole entry, looked up): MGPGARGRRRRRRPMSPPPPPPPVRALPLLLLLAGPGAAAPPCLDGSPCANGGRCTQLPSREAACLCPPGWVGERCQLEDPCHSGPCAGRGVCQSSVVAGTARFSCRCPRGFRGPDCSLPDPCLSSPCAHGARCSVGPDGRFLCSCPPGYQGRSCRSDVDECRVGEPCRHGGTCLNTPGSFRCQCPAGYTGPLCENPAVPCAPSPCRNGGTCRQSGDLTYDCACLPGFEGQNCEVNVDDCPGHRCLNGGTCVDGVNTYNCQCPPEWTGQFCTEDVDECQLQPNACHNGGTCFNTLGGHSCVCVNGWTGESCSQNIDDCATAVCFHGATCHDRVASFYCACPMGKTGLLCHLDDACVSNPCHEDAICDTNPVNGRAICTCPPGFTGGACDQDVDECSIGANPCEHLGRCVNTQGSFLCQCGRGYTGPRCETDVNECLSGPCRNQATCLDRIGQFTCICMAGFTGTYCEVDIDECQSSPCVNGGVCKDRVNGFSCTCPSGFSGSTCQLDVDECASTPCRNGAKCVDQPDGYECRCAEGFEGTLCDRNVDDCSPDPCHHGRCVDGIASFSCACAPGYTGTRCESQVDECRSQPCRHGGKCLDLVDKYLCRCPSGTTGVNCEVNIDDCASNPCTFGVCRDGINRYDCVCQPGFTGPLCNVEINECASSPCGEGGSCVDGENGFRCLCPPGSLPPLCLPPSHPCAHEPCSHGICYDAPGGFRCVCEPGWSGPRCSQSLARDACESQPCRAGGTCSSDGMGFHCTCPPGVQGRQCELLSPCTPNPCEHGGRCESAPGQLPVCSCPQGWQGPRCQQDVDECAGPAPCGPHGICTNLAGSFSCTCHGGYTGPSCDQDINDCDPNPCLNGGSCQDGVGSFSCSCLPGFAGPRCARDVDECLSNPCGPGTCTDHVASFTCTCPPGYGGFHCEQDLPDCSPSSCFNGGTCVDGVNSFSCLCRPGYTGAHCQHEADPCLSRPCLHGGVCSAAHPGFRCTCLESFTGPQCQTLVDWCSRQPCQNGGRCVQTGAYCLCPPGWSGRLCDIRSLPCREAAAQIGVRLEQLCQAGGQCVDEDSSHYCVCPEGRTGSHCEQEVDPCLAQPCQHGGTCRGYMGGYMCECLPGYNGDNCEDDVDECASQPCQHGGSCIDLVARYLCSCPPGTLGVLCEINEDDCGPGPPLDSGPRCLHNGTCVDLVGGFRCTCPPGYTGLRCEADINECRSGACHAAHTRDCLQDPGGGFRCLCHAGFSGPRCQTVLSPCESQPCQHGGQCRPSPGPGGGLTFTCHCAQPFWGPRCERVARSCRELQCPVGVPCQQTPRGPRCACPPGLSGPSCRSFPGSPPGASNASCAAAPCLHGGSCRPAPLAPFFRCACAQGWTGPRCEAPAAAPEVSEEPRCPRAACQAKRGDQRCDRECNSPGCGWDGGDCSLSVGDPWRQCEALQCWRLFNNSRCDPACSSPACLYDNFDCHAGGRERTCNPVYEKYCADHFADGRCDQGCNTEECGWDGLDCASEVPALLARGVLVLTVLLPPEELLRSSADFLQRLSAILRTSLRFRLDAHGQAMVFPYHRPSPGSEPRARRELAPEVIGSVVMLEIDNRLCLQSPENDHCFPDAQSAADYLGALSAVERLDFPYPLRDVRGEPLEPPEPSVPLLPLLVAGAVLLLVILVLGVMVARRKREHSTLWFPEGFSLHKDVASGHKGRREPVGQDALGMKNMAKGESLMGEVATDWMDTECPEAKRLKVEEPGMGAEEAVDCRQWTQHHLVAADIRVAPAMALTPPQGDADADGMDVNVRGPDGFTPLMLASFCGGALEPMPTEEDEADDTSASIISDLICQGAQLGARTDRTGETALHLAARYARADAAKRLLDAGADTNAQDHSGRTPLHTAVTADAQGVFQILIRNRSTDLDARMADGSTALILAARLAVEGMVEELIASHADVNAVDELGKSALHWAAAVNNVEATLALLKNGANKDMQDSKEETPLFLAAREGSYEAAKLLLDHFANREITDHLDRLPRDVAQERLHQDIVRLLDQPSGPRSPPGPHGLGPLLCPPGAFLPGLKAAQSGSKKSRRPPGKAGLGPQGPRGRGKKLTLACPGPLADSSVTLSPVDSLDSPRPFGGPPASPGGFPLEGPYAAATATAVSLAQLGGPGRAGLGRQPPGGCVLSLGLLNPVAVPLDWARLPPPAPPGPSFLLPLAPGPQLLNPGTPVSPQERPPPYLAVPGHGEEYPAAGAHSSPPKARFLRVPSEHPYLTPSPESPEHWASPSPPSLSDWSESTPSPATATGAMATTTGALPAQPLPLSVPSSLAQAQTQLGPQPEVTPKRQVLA
Torsin-1A-interacting protein 2 (Homo sapiens), sequence (Q8NFQ8 whole entry, looked up): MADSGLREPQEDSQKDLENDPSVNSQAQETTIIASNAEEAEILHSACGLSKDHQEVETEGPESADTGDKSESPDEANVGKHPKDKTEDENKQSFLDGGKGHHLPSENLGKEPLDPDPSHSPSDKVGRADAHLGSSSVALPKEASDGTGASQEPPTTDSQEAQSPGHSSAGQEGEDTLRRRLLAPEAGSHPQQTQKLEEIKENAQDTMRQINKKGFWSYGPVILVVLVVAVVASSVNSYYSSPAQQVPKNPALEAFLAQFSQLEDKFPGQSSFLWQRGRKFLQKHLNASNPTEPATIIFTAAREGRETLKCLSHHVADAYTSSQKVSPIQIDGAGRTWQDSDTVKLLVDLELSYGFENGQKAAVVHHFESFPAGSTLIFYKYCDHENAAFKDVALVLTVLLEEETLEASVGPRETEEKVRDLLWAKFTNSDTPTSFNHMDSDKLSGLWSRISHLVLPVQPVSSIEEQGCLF

Row | Structure (SMILES) | composite z-score [1] | z-score [2] | z-score [3] | z-score [4] | composite z-score [5] | z-score [6] | composite z-score [7] | composite z-score [8] | composite z-score [9] | composite z-score [10]
1 | COCCOC(=O)N1C(=O)[C@@]2(c3cc(C#CC4(O)CCCCCC4)ccc31)[C@H](C(N)=O)[C@H]1C(=O)O[C@H](c3ccccc3)[C@H](c3ccccc3)N1[C@@H]2c1ccc(O)cc1 | 1.55 | 0.121 (inactive) | 0.182 (inactive) | 0.523 (inactive) | 2.41 | -0.426 (inactive) | -0.0009 | 1.53 | 1.12 | -0.0418
2 | COc1ccc(C(O)C2C=CC3C(=O)N(Cc4ccccc4)C(=O)C3N2n2cnnc2)c2ccccc12 (stereo not given) | 1.17 | -0.346 (inactive) | 0.0768 (inactive) | -0.282 (inactive) | 2.81 | -0.671 (inactive) | -0.238 | -0.641 | 0.556 | -0.175
3 | C=CC[C@]1(C(=O)N(C)C)N=C(c2ccc(OCCCO)cc2)O[C@H]1c1ccccc1N=[N+]=[N-] | 1.48 | 0.0061 (inactive) | -0.102 (inactive) | -0.317 (inactive) | 3.2 | 0.394 (inactive) | 0.285 | 0.464 | 1.03 | 0.0651
4 | CCOC(=O)C[C@H]1[C@H](OC(=O)c2ccc(-c3ccccc3)cc2)[C@@H](NC(=O)C2CCCCC2)c2cc(OCCCO)ccc2N1C(=O)c1ccccc1 | 0.5 | 0.285 (inactive) | 0.881 (inactive) | 1.29 (inactive) | 1.44 | -0.964 (inactive) | -0.13 | 0.714 | 0.855 | -0.113
5 | CC(C)c1ccc(NN2C(C(O)c3ccco3)C=CC3C(=O)N(c4ccccc4)C(=O)C32)cc1 (stereo not given) | 1.57 | 0.61 (inactive) | 0.431 (inactive) | -0.419 (inactive) | 3.27 | -0.577 (inactive) | 0.0997 | 0.18 | 1.02 | 0.0308
6 | COc1cc(CO)cc(I)c1O[C@H]1C=C(C(=O)NCCO)C[C@@H](N(Cc2ccc(F)cc2)C(=O)C2CCCO2)[C@@H]1O (stereo not given in full) | -0.516 | -0.558 (inactive) | -0.389 (inactive) | -0.188 (inactive) | -0.492 | 3.2 (inactive) | -0.116 | 0.0313 | -0.331 | -0.158
7 | Cc1ccc(S[C@]2(C(=O)NCC(F)(F)F)CC(=O)N(Cc3ccccc3)[C@@H]2c2ccc(CO)cc2)cc1 | 0.293 | 0.249 (inactive) | -1.2 (inactive) | -0.711 (inactive) | 2.06 | -1.68 (inactive) | -0.137 | -0.92 | -0.681 | -0.178
8 | CC(C)CN1C(=O)[C@@]2(Cc3ccccc31)c1ccccc1C(=O)N(Cc1ccccc1C(F)(F)F)[C@H]2c1ccc(CO)cc1 | -1.7 | -1.17 (inactive) | -0.147 (inactive) | -3 (inactive) | -1.21 | -0.861 (inactive) | 0.0169 | -0.0224 | -0.527 | -0.187
9 | CC(C)C(=C=CC[C@H](O)c1ccc(OCCO)cc1)C[C@H](O)c1cc(Cl)cc(Cl)c1O | 1.4 | 0.297 (inactive) | -3.66 (inactive) | -0.558 (inactive) | 1.78 | 0.192 (inactive) | 0.0511 | 1.41 | 1.04 | -0.008
10 | COCCOC(=O)N1C(=O)[C@@]2(c3cc(C#CC4(O)CCCCCC4)ccc31)[C@H](C(N)=O)[C@H]1C(=O)O[C@H](c3ccccc3)[C@H](c3ccccc3)N1[C@@H]2c1ccccc1OCCO | 1.54 | 1.53 (inactive) | -0.0153 (inactive) | 4.1 (inactive) | 2.49 | 0.58 (inactive) | -0.484 | 1.09 | 1.08 | 0.445
11 | COCCOC(=O)N1C(=O)[C@@]2(c3cc(C#CC4=CCCCC4)ccc31)[C@H](C(=O)N1CCN(c3ncccn3)CC1)[C@H]1C(=O)O[C@H](c3ccccc3)[C@H](c3ccccc3)N1[C@@H]2c1ccc(O)cc1 | 1.53 | 0.783 (inactive) | 0.883 (inactive) | 2.1 (inactive) | 1.53 | -0.56 (inactive) | 0.0848 | 0.568 | 1.09 | 0.0891
12 | CCOC(=O)[C@@H]1[C@@H]2C(=O)N(CC)C(=O)[C@@H]2C[C@@H]1Sc1ccccc1 | 0.814 | -0.624 (inactive) | 0.792 (inactive) | 2.66 (inactive) | 1.69 | 0.0399 (inactive) | -0.0632 | -0.132 | 0.722 | 0.113
13 | C=C(COC)/C(=C/C[C@@H](OC(=O)c1ccncc1)c1ccc(OCCO)cc1)c1cnc2ccccc2c1 | 1.54 | -2.16 (inactive) | -1.05 (inactive) | -0.263 (inactive) | 2.55 | 1.12 (inactive) | -0.0802 | 1.54 | 1.01 | -0.0531

— PubChem BioAssay
